This passage reports Potency results from PubChem BioAssay (Tox21).

Inconclusive results are not listed. Entries that show only a call come without a potency. Calls of active or inactive are those of the source. The call rests on the fitted dose curve.
Potency means the concentration at half of the fitted maximal effect.

In this experiment the target is Acetylcholinesterase (Homo sapiens) (UniProt P22303). As to the kind of experiment: Acetylcholinesterase (AChE) small molecule antagonists: fluorescence cell-based qHTS assay (AID 1347398). Further: nearly all actives have a fitted effect of over 50% in size. The settings on record: SH-SY5Y cells; Potency: AChE activity; series mostly up to 115 µM. An excerpt: National Center for Advancing Translational Sciences [NCATS]
Sequence of Acetylcholinesterase (Homo sapiens) (P22303 whole entry, looked up): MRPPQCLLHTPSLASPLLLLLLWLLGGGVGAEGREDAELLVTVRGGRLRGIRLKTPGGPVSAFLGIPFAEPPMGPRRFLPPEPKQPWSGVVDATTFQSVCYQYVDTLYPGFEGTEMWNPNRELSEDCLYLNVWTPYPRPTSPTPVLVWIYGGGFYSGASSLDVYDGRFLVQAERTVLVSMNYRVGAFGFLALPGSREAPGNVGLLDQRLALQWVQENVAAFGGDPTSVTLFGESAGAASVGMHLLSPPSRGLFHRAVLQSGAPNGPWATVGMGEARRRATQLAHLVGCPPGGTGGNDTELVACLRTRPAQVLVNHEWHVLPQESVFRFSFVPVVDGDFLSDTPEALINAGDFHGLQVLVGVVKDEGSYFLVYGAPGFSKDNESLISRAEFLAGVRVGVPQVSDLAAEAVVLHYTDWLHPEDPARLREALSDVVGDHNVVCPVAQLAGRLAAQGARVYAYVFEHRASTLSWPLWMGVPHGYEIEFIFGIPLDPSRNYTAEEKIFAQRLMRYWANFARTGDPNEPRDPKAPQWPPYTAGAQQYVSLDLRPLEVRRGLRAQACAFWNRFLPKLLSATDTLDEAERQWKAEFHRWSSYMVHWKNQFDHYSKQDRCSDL
Division of Preclinical Innovation [DPI]
U.S. Environmental Protection Agency [EPA]
National Institutes of Environmental Health Sciences [NIEHS]
National Toxicology Program [NTP]
U.S. Food and Drug Administration [FDA]
Acetylcholinesterase (AChE) is the primary cholinesterase in the body that hydrolyzes a key neurotransmitter, acetylcholine. Inhibition of AChE activity can lead to neurotoxicity. Known inhibitors of AChE include organophosphorous pesticides (OP), chemical warfare agents, drugs, and various phytochemicals.
A homogenous cell-based assay using Amplitetrade mark Fluorimetric Acetylcholinesterase Assay Kit *Green Fluorescence* (AAT Bioquest, Sunnyvale, CA) was used to evaluate the chemicals in the Tox21 10K library that inhibit AChE activity. The assay uses Thiolite Green to quantify the thiocholine produced from the hydrolysis of acetylthiocholine by AChE from the SH-SY5Y cells. AChE can hydrolyze acetylthiocholine to create thiocholine. Thiolite Green is fluorescent when reacting with thiocholine. It has spectral properties similar to those of fluorescein. The fluorescence intensity of Thiolite Green is used to measure AChE activity. Its signal can be easily read by a fluorescence microplate reader at Ex/Em = 490/520 nm.
Tox21 Assay Protocol Summary:
For cell-based AChE assay, 2,000 SH-SY5Y cells in 4 uL/well were dispensed into black, clear-bottom 1536-well plates using a Multidrop Combi (Thermo Scientific) dispenser. The assay plates were incubated overnight at 37 C to allow cells to attach to the wells, followed by the transfer of 23 nL compound or DMSO (vehicle control) by a Pintool station (Wako Automation, CA). The plates were incubated for 30 min at 37 C and 5% CO2, followed by the addition of 4 uL of detection cocktail solution (ThioliteGreen, acetylthiocholine) into each well using Flying Reagent Dispenser (Beckman Coulter, CA) and then following 40 min incubation at room temperature. Fluorescent intensity (Ex/Em = 490/520 nm) was measured using an Envision plate reader (PerkinElmer, MA).
Consider `C[C@]12Cc3cn[nH]c3C[C@@H]1CC[C@@H]1[C@@H]2CC[C@@]2(C)[C@H]1CC[C@]2(C)O`, for which the Potency entry is “inactive”.

Regarding `C#CCC1=C(C)C(OC(=O)C2C(C=C(C)C)C2(C)C)CC1=O` (stereo not given), the Potency entry was “inactive”.

In the case of `CCOC(=O)Cc1ccccc1`, the Potency entry is “inactive”.

As for `Nc1ccc(Cl)cc1C(=O)c1ccccc1F`, the Potency result is “inactive”.

With `CC(C)C(Nc1ccc(C(F)(F)F)cc1Cl)C(=O)OC(C#N)c1cccc(Oc2ccccc2)c1` (stereo not given), the Potency result was “inactive”.

Take `C=CC(=C)C`: the Potency result is “inactive”.

For `COP(=S)(NC(C)C)Oc1ccc(C)cc1[N+](=O)[O-]` (stereo not given), the Potency entry was “inactive”.

Turning to `O=Cc1ccccc1`, the Potency result is “inactive”.

`COCCC#N`: the Potency entry is “inactive”.

As to `CC(Cc1ccc(OCC(=O)O)cc1)NCC(O)c1csc(C(F)(F)F)n1` (stereo not given), the Potency result was “inactive”.

With `Nc1ccc(N=Nc2ccccc2)cc1`, the Potency entry is “inactive”.

Regarding `CCCCC(CC)COC(=O)OOC(C)(C)C` (stereo not given), the Potency result was “inactive”.

For the compound `S=C=Nc1ccccc1`, the Potency result is “inactive”.

For `Oc1ccc([C@H]2CNCc3c2ccc(O)c3O)cc1O`, the Potency is 30.9 µM (active).

For `N#Cc1c2ccccc2cc2ccccc12`, the Potency entry is “inactive”.

As to `FC(F)C(F)(F)OCC(Cn1cncn1)c1ccc(Cl)cc1Cl` (stereo not given), the Potency entry is “inactive”.

For the compound `CC[C@]1(O)CC[C@H]2[C@@H]3CCC4=CCCC[C@@H]4[C@H]3CC[C@@]21C`, the Potency result was “inactive”.

Consider `Cc1ccc([N+](=O)[O-])[c]2c1[O][Hg]2`, for which the Potency result was “inactive”.

For `Brc1cccc(-c2ccccc2)c1`, the Potency result is “inactive”.

Turning to `CC[C@H](C)[C@H]1O[C@]2(C=C[C@@H]1C)C[C@@H]1C[C@@H](C/C=C(\C)[C@@H](O[C@H]3C[C@H](OC)[C@@H](O[C@H]4C[C@H](OC)[C@@H](NC)[C@H](C)O4)[C@H](C)O3)[C@@H](C)/C=C/C=C3\CO[C@@H]4[C@H](O)C(C)=C[C@@H](C(=O)O1)[C@]34O)O2`, the Potency entry was “inactive”.

Turning to `CCC[CH2][Sn]([CH2]CCC)([O]C(C)=O)[O]C(C)=O`, the Potency entry was “inactive”.

Take `ClC1=C(Cl)[C@]2(Cl)[C@@H]3[C@H]4C[C@H]([C@@H]5O[C@H]45)[C@@H]3[C@@]1(Cl)C2(Cl)Cl`: the Potency result was “inactive”.

On to `COc1ccc2c(c1OC)C(=O)O[C@@H]2[C@H]1c2cc3c(cc2CCN1C)OCO3`, for which the Potency entry was “inactive”.

`CC(Cc1ccccc1)N(C)Cc1ccco1` (stereo not given): the Potency result is “inactive”.

Take `C=Cc1cccc(CCl)c1`: the Potency result is “inactive”.

For `ClSC(Cl)(Cl)Cl`, the Potency entry was “inactive”.

Turning to `CC(Cc1ccc2c(c1)OCO2)NO` (stereo not given), the Potency entry is “inactive”.

`CC(C)N(C(=O)SC/C(Cl)=C/Cl)C(C)C`: the Potency entry was “inactive”.

Regarding `C[C@H]1[C@H](c2ccc(Cl)cc2)SC(=O)N1C(=O)NC1CCCCC1`, the Potency result was “inactive”.

As to `Clc1ccc(C2(Cn3cncn3)OCCO2)c(Cl)c1`, the Potency result was “inactive”.

Regarding `CCOP(=O)(OCC)Oc1cc(C)nc(C(C)C)n1`, the Potency was 0.714 µM (active).

Take `CN=C=O`: the Potency result was “inactive”.

Consider `N#Cc1c[nH]cc1-c1cccc2c1OC(F)(F)O2`, for which the Potency result is “inactive”.

As for `CCCCCON=O`, the Potency result is “inactive”.

`COC(=O)/C=C(\C)OP(=O)(OC)OC`: the Potency was 1 µM (active).

Take `Cc1cc(C2CC2)nc(Nc2ccccc2)n1`: the Potency result is “inactive”.

As for `O=C(Nc1ccc(F)cc1F)c1cccnc1Oc1cccc(C(F)(F)F)c1`, the Potency result was “inactive”.

Regarding `CC(Cl)CCl` (stereo not given), the Potency result was “inactive”.

On to `CNN`, for which the Potency entry is “inactive”.

With `CC1=C2C[C@H]3[C@@H](CC=C4C[C@@H](O)CC[C@@]43C)[C@@H]2CC[C@]12O[C@@H]1C[C@H](C)CN[C@H]1[C@H]2C`, the Potency result is “inactive”.
